Experimental data published in PubChem BioAssay (NCATS).
Inconclusive results are not listed. Active and inactive are the calls of the source. Unless noted, calls come from the whole dose curve; as a rule, active = well fitted cell-killing curve with a large enough effect; inconclusive = small, poorly fitted or top-dose-only effect, or effect the other way; inactive = flat fitted curve, though single readings scatter.

What was measured:
[1] = test system: C33A; experiment: Primary qHTS to identify gynecologic anti-cancer compounds using libraries of approved drugs and bioactive compounds (AID 1345084); details: Gynecologic cancer cell panel viability, ATPlite luminescence, 48 h; series mostly up to 57.5 µM; note: % is set by controls: 0 for no effect and ±100 for the full control effect; nearly all actives have a fitted effect of over 55% in size
Method in brief: (§1)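 Cells, 1,000 per well, were allowed to settle for 16 h at 37 C before compound addition. Five concentrations were tested for 48 h, and viability was read by ATPlite luminescence after 15 min at room temperature.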

[2] = test system: CAOV3; experiment: as above; details: Gynecologic cancer cell panel viability, ATPlite luminescence, 48 h; series mostly up to 57.5 µM
Method in brief: as §1

[3] = test system: CASKI; experiment: as above; details: Gynecologic cancer cell panel viability, ATPlite luminescence, 48 h; series mostly up to 57.5 µM
Method in brief: as §1

[4] = test system: Es-2; experiment: as above; details: Gynecologic cancer cell panel viability, ATPlite luminescence, 48 h; series mostly up to 57.5 µM
Method in brief: as §1

[5] = test system: HeLa; experiment: as above; details: Gynecologic cancer cell panel viability, ATPlite luminescence, 48 h; series mostly up to 57.5 µM
Method in brief: as §1

[6] = test system: Hek293T; experiment: as above; details: Gynecologic cancer cell panel viability, ATPlite luminescence, 48 h, control line for the selectivity index; series mostly up to 57.5 µM
Method in brief: as §1

[7] = test system: JEG-3; experiment: as above; details: Gynecologic cancer cell panel viability, ATPlite luminescence, 48 h; series mostly up to 57.5 µM
Method in brief: as §1

[8] = test system: OV90; experiment: as above; details: Gynecologic cancer cell panel viability, ATPlite luminescence, 48 h; series mostly up to 57.5 µM
Method in brief: as §1

[9] = test system: PA-1; experiment: as above; details: Gynecologic cancer cell panel viability, ATPlite luminescence, 48 h; series mostly up to 57.5 µM
Method in brief: as §1

[10] = test system: SKOV3; experiment: as above; details: Gynecologic cancer cell panel viability, ATPlite luminescence, 48 h; series mostly up to 57.5 µM
Method in brief: as §1

[11] = test system: Tov-21-G; experiment: as above; details: Gynecologic cancer cell panel viability, ATPlite luminescence, 48 h; series mostly up to 57.5 µM
Method in brief: as §1

[12] = test system: Tov112D; experiment: as above; details: Gynecologic cancer cell panel viability, ATPlite luminescence, 48 h; series mostly up to 57.5 µM
Method in brief: as §1

[13] = molecular target: Nuclear receptor subfamily 1 group I member 2 (Rattus norvegicus) (UniProt Q9R1A7); experiment: qHTS assay for small molecule activators of the rat pregnane X receptor (rPXR) signaling pathway (AID 651751; call rule not given here; note: 0% is about no effect); details: rPXR reporter cells, luciferase (One-Glo), 24 h
Nuclear receptor subfamily 1 group I member 2 (Rattus norvegicus), sequence (Q9R1A7 whole entry, looked up): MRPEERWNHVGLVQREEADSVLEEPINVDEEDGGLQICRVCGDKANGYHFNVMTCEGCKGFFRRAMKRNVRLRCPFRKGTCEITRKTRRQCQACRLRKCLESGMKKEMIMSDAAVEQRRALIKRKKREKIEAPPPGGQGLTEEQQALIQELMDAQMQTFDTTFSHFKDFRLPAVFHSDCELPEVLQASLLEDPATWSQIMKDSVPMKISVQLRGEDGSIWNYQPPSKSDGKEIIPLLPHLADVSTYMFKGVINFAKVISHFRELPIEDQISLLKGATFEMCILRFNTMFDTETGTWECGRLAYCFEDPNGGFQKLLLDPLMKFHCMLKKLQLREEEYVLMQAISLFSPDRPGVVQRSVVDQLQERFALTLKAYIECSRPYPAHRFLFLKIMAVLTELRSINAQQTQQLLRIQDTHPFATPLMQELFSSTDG

[14] = qHTS assay for small molecule activators of the human pregnane X receptor (PXR) signaling pathway (AID 720659; call rule not given here; note: 0% is about no effect)

C/C=C1\[C@H](O[C@@H]2O[C@H](CO)[C@@H](O)[C@H](O)[C@H]2O)OC=C(C(=O)OC)[C@H]1CC(=O)OC[C@H]1O[C@@H](OCCc2ccc(O)cc2)[C@H](O)[C@@H](O)[C@@H]1O
inactive: Potency [1] | Potency [2] | Potency [3] | Potency [4] | Potency [5] | Potency [6] | Potency [7] | Potency [8] | Potency [9] | Potency [10] | Potency [11] | Potency [12]

Cc1ccc(S(=O)(=O)Nc2ccccc2N2CCCCC2)s1
inactive: Potency [1] | Potency [2] | Potency [3] | Potency [4] | Potency [5] | Potency [6] | Potency [7] | Potency [8] | Potency [9] | Potency [11] | Potency [12]

C=C1C(=O)OC2C1C(O)CC1(C)C(O)CCC(C=O)C21 (stereo not given)
inactive: Potency [1] | Potency [2] | Potency [3] | Potency [4] | Potency [5] | Potency [6] | Potency [7] | Potency [8] | Potency [9] | Potency [11] | Potency [12]

CC(=O)O[C@@H]1CC(C)=C2[C@H]1[C@H](C)CC[C@H]2/C=C(\C)C(=O)O
inactive: Potency [1] | Potency [2] | Potency [3] | Potency [4] | Potency [5] | Potency [6] | Potency [7] | Potency [8] | Potency [9] | Potency [10] | Potency [11] | Potency [12] | max response [13] -4.19% | outcome [14]

OCCc1ccc(O[C@@H]2O[C@H](CO)[C@@H](O)[C@H](O)[C@H]2O)cc1
inactive: Potency [1] | Potency [2] | Potency [3] | Potency [4] | Potency [5] | Potency [6] | Potency [7] | Potency [8] | Potency [9] | Potency [11] | Potency [12]

CC[C@H]1OC(=O)[C@](C)(F)C(=O)[C@H](C)[C@@H](O[C@@H]2O[C@H](C)C[C@H](N(C)C)[C@H]2O)[C@](C)(OC)C[C@@H](C)C(=O)[C@@H](C)[C@H]2N(CCCCn3cc(-c4cccc(N)c4)nn3)C(=O)O[C@]12C
inactive: Potency [1] | Potency [2] | Potency [3] | Potency [4] | Potency [5] | Potency [6] | Potency [7] | Potency [8] | Potency [9] | Potency [10] | Potency [12]

CC(C)(C)c1cc(Br)cc([C@H](CC(=O)O)NC(=O)CNC(=O)c2cc(O)cc(NC3=NCC(O)CN3)c2)c1 (stereo not given in full)
inactive: Potency [1] | Potency [2] | Potency [3] | Potency [4] | Potency [5] | Potency [6] | Potency [7] | Potency [8] | Potency [9] | Potency [10] | Potency [11] | Potency [12]

C[C@@H]1O[C@@H](O[C@@H]2[C@@H](O)[C@@H](O[C@]3(CO)O[C@H](CO)[C@@H](O)[C@@H]3OC(=O)/C=C/c3ccc(O)cc3)O[C@H](CO)[C@H]2OC(=O)/C=C/c2ccc(O)cc2)[C@H](O)[C@H](O)[C@H]1O[C@@H]1O[C@@H](C)[C@H](O[C@@H]2OC[C@](O)(CO)[C@H]2O)[C@@H](O)[C@H]1O
inactive: activity change, negative = cytotoxicity [1] 8.98% [at 11.6 µM] | activity change, negative = cytotoxicity [2] 0.132% [at 11.6 µM] | activity change, negative = cytotoxicity [3] 12.2% [at 11.6 µM] | activity change, negative = cytotoxicity [4] -1.87% [at 11.6 µM] | activity change, negative = cytotoxicity [5] 10.7% [at 11.6 µM] | activity change, negative = cytotoxicity [6] -1.85% [at 11.6 µM] | activity change, negative = cytotoxicity [7] 3.39% [at 11.6 µM] | activity change, negative = cytotoxicity [8] -2.82% [at 11.6 µM] | activity change, negative = cytotoxicity [9] 32.6% [at 11.6 µM] | activity change, negative = cytotoxicity [11] 7.09% [at 11.6 µM] | activity change, negative = cytotoxicity [12] 12.6% [at 11.6 µM]

C[C@@H]1C(=O)OC[C@H]2C(C(=O)O)=C[C@@H]3CC(C)(C)C[C@]312
inactive: Potency [1] | Potency [2] | Potency [3] | Potency [4] | Potency [5] | Potency [6] | Potency [7] | Potency [8] | Potency [9] | Potency [10] | Potency [12]

C=CC1C(OC2OC(CO)C(O)C(O)C2O)OC=C(C(=O)OC)C1CC(=O)OCC1C(C)C(O)CC1C(CO)COC(=O)CC1C(C(=O)O)=COC(OC2OC(CO)C(O)C(O)C2O)/C1=C\C (stereo not given)
inactive: activity change, negative = cytotoxicity [1] 0.0118% [at 11.6 µM] | activity change, negative = cytotoxicity [2] 12.7% [at 11.6 µM] | activity change, negative = cytotoxicity [3] 1.02% [at 11.6 µM] | activity change, negative = cytotoxicity [4] -2.47% [at 11.6 µM] | activity change, negative = cytotoxicity [5] 2.07% [at 11.6 µM] | activity change, negative = cytotoxicity [6] 1.07% [at 11.6 µM] | activity change, negative = cytotoxicity [7] 0.819% [at 11.6 µM] | activity change, negative = cytotoxicity [8] 16.4% [at 11.6 µM] | activity change, negative = cytotoxicity [9] -12.5% [at 11.6 µM] | activity change, negative = cytotoxicity [11] -4.06% [at 11.6 µM] | activity change, negative = cytotoxicity [12] -1.58% [at 11.6 µM]
